Reference: the supplement of paper PMC12636033
± gives the standard deviation of the averaged measurements. The full ranking holds about 33,000 sequences; the median of “E-score (rank enrichment, -0.5 to 0.5)” is about -0.0068, and the highest 2% start at about 0.24. Many of the other results were omitted from the sample, so the highest values are more common in it than they were.

system: muMax20 (Max(13-93) K31hArg/K57hArg, M65Nle); assay: PBM 8-mer E-score (E-score (rank enrichment, -0.5 to 0.5)); higher = stronger preferential binding
Method: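 Protein binding microarray (universal PBM chip covering all 10-mers in fixed probe flanks) with chemically synthesized human Max(13-93) bHLH-LZ analogs (not full-length Max) bearing noncanonical residues (hArg, Tha, Aib, Nle at 65) and aromatic Cys staples. Read-out per 8-mer (and its reverse complement): E-score (rank-based enrichment, -0.5 to 0.5) and Z-score of median probe intensity.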

Row | Sequence | PBM 8-mer E-score
1 | CTACAAAA | 0.0991 ± 0.063
2 | ATTGAAAA | 0.306 ± 0.03
3 | CAACGAGA | 0.0722 ± 0.14
4 | AAACAAAC | 0.154 ± 0.025
5 | ATATGTGC | 0.121 ± 0.056
6 | GCGTCAAA | -0.0402 ± 0.15
7 | ATCAAAAT | 0.0188 ± 0.1
8 | GATTAAGA | 0.119 ± 0.07
9 | AAATATAA | 0.218 ± 0.046
10 | CACAATAA | 0.151 ± 0.0047
11 | ATAACACG | 0.251 ± 0.014
12 | ATAACTAA | 0.245 ± 0.0085
13 | AACAACGA | 0.147 ± 0.012
14 | ATTGGATA | -0.0183 ± 0.031
15 | ACGTGACT | 0.234 ± 0.088
16 | CCCGCGCA | -0.124 ± 0.031
17 | CGGTCCAG | -0.279 ± 0.069
18 | ATCTGGAG | -0.0378 ± 0.089
19 | AAGATGTG | 0.128 ± 0.009
20 | ACATGTCC | 0.132 ± 0.091
21 | AAGTATAC | 0.259 ± 0.043
22 | ATCCCTGG | -0.185 ± 0.058
23 | TACGGCAA | 0.0936 ± 0.016
24 | ATAATTAC | 0.22 ± 0.074
25 | CGTGTGTA | 0.28 ± 0.017

Row | Sequence | PBM 8-mer E-score
26 | ACCCACGA | 0.0663 ± 0.055
27 | CGGGGGGA | -0.222 ± 0.029
28 | CGAAGCTA | -0.176 ± 0.022
29 | CACGGGAG | 0.00455 ± 0.05
30 | AACACGGG | 0.0469 ± 0.0099
31 | AAAGACGG | 0.0825 ± 0.019
32 | ATGTAACG | 0.122 ± 0.029
33 | AAACACGA | 0.194 ± 0.04
34 | ACCGCGTA | 0.0588 ± 0.11
35 | AATCTTTG | 0.0923 ± 0.013
36 | AACATAAC | 0.18 ± 0.13
37 | GACAACAA | 0.125 ± 0.046
38 | TCAATACA | 0.18862 ± 0.00013
39 | GAGCAGCC | -0.196 ± 0.0049
40 | GTGGGCAA | 0.0632 ± 0.065
41 | AAAAGTAT | 0.249 ± 0.044
42 | TATTGTAA | 0.242 ± 0.023
43 | CTCGGTTC | -0.185 ± 0.018
44 | AGCTCGTG | 0.0196 ± 0.019
45 | TAAGCTGA | 0.0855 ± 0.056
46 | ATAAGGAA | 0.0142 ± 0.076
47 | AATTGCCA | 0.0456 ± 0.0012
48 | GGCGGGGA | 0.245 ± 0.082
49 | AATAGGGG | 0.0563 ± 0.032
50 | ATCATGAT | 0.289 ± 0.0047

Row | Sequence | PBM 8-mer E-score
51 | ATGCCCAC | 0.164 ± 0.033
52 | ACGAAGCG | -0.0243 ± 0.071
53 | CATTAGAA | 0.0939 ± 0.015
54 | CCGTGTCA | -0.0799 ± 0.0084
55 | ACTTCAAC | 0.11 ± 0.041
56 | ATGTAATG | 0.2252 ± 0.0016
57 | GTGACAAA | 0.0325 ± 0.033
58 | AGAGTTCA | -0.124 ± 0.038
59 | TTCCCGAA | -0.0933 ± 0.0092
60 | TACACCAA | -0.0765 ± 0.027
61 | GGGGCCCC | -0.138 ± 0.039
62 | CTTAGACC | -0.135 ± 0.073
63 | CTAATAAG | 0.119 ± 0.044
64 | ATAAATAC | 0.263 ± 0.071
65 | ATAAAGTC | 0.239 ± 0.082
66 | ACATAGTA | 0.0946 ± 0.04
67 | TATACATA | 0.237 ± 0.023
68 | AGGACCGC | 0.0155 ± 0.085
69 | CGGCGGGA | -0.2043 ± 0.0015
70 | ACATACAT | 0.243 ± 0.029
71 | ACCACATA | 0.0727 ± 0.0036
72 | GCCCGCCC | 0.0169 ± 0.057
73 | CACGGTTA | 0.00552 ± 0.11
74 | ACGGTTCA | -0.138 ± 0.047
75 | ACACGTCA | 0.246 ± 0.006

Row | Sequence | PBM 8-mer E-score
76 | ATGATATG | 0.21 ± 0.12
77 | TCAATAAA | 0.114 ± 0.043
78 | CTCAGAGC | -0.28 ± 0.041
79 | AGCGGCCC | -0.191 ± 0.026
80 | ACAACGAC | 0.0368 ± 0.017
81 | ATGTAAAG | 0.244 ± 0.038
82 | ATATATAT | 0.155 ± 0.016
83 | AACACGGT | -0.129 ± 0.055
84 | ACTCCATC | -0.129 ± 0.053
85 | CTCGACGA | -0.142 ± 0.024
86 | CACATGAA | 0.219 ± 0.014
87 | TCACATGA | 0.173 ± 0.029
88 | GACAATAA | 0.216 ± 0.067
89 | CACTAGGG | -0.0807 ± 0.033
90 | AGTATATC | -0.038 ± 0.059
91 | GGACAGCC | -0.155 ± 0.053
92 | TGTAATAA | 0.189 ± 0.076
93 | GGTATCTA | -0.022 ± 0.064
94 | GAATACCA | 0.121 ± 0.025
95 | AGCGATTC | -0.0904 ± 0.024
96 | CTCAGTGC | -0.224 ± 0.0089
97 | CAGGCAGA | -0.144 ± 0.036
98 | AGTGTGTA | 0.121 ± 0.0059
99 | TCGAACGA | 0.0488 ± 0.053
100 | AGTGTGTC | -0.0164 ± 0.029

Row | Sequence | PBM 8-mer E-score
101 | CGTGCTAA | -0.0595 ± 0.097
102 | CATAATAC | 0.26 ± 0.066
103 | ACGTGTTA | 0.321 ± 0.015
104 | TTACAAAA | 0.126 ± 0.043
105 | ATAAACTG | 0.0137 ± 0.077
106 | ATGATTAC | 0.149 ± 0.044
107 | ATGTTGTA | 0.284 ± 0.016
108 | ACATGAAG | 0.0775 ± 0.23
109 | AATGCAAG | 0.0709 ± 0.08
110 | AAGTTATA | 0.156 ± 0.018
111 | ATACTTTA | 0.279 ± 0.0074
112 | ATCCTACA | -0.0539 ± 0.011
113 | ATTTCCTA | 0.137 ± 0.029
114 | AACGCCAC | -0.111 ± 0.023
115 | ATACAAGC | 0.243 ± 0.079
116 | CAACTATA | 0.108 ± 0.0066
117 | TTAAGGAA | 0.0354 ± 0.0092
118 | TACATGTA | 0.157 ± 0.069
119 | AACACATC | 0.0883 ± 0.011
120 | ACGTGAGT | 0.2594 ± 0.0012
121 | TAATAACA | 0.124 ± 0.0069
122 | GTACCATA | 0.0347 ± 0.038
123 | TACGTAGA | 0.0117 ± 0.044
124 | TAAAACTA | 0.239 ± 0.11
125 | ACATATCG | 0.046 ± 0.074

Row | Sequence | PBM 8-mer E-score
126 | ATCTCCAT | 0.0165 ± 0.085
127 | AACGTGAT | 0.272 ± 0.01
128 | GAATATAA | 0.264 ± 0.023
129 | GGCCTATA | -0.132 ± 0.045
130 | CCACAACA | -0.0271 ± 0.0066
131 | ACGTTATA | 0.228 ± 0.019
132 | CTCGGTCC | -0.2695 ± 0.0006
133 | AGCATTTC | 0.141 ± 0.0034
134 | AGATATAT | 0.176 ± 0.023
135 | CGTCGGGC | -0.152 ± 0.008
136 | AAGATACA | 0.316 ± 0.024
137 | GATATTAC | 0.121 ± 0.015
138 | TGTATTAA | 0.184 ± 0.096
139 | ATTGTATC | 0.304 ± 0.027
140 | TCTATCAA | 0.184 ± 0.099
141 | TAATTTGA | 0.0569 ± 0.0096
142 | AATTGATA | 0.232 ± 0.016
143 | AAATTATT | 0.2538 ± 0.0012
144 | ACAGAGGG | -0.155 ± 0.0044
145 | AGGTGCAT | 0.0164 ± 0.091
146 | AGACAATA | 0.2983 ± 0.00038
147 | CTGTAACA | 0.0977 ± 0.058
148 | AAAAGCAT | 0.243 ± 0.018
149 | CTGGAGCC | -0.177 ± 0.015
150 | AGCTCTCG | -0.155 ± 0.045

Row | Sequence | PBM 8-mer E-score
151 | TCGTGCAA | 0.0413 ± 0.0064
152 | AAAACAAC | 0.00369 ± 0.069
153 | CATCGCAA | 0.0394 ± 0.039
154 | GCACAACA | 0.238 ± 0.016
155 | CAGCGCAC | -0.171 ± 0.087
156 | AGGGCAAA | -0.0293 ± 0.034
157 | CTGCCTTC | -0.136 ± 0.047
158 | CATGATTA | 0.281 ± 0.049
159 | ACAACATG | 0.265 ± 0.008
160 | AGTACATA | 0.147 ± 0.081
161 | AAATAATT | 0.242 ± 0.046
162 | AATATACA | 0.293 ± 0.01
163 | ATCGGCAA | -0.18 ± 0.089
164 | ATACAACC | -0.0691 ± 0.073
165 | GATAAATA | 0.149 ± 0.036
166 | ACCAGCCC | -0.112 ± 0.14
167 | ACAATAAC | 0.191 ± 0.0039
168 | ATCTACTG | -0.00673 ± 0.085
169 | ATCACGTC | 0.182 ± 0.045
170 | CTAATAAA | 0.163 ± 0.024
171 | ATGGTAAA | 0.13 ± 0.053
172 | CTTCTACC | 0.00215 ± 0.038
